Laboratory results published in PubChem BioAssay AID1779 (Sanford-Burnham Center for Chemical Genomics, 2009).
In all, about 290,000 compounds went through this assay and about 160 (0.055%) were called active. The sample as a whole holds a higher share of actives than the screen did. Unmarked numbers belong to inactive results. Cut-off read from the data, not from the text of the source: active = inhibition above about 50%; inactive = the rest.

These compounds were tested against Tyrosine-protein phosphatase non-receptor type 22 (Homo sapiens) (UniProt Q9Y2R2) (assay: PTPN22 lymphoid phosphatase activity blockers – biochemical, fluorescence intensity, uHTS (AID 1779;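 note: plate controls were vehicle with enzyme for no effect and no enzyme for full effect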)). Details: recombinant LYP phosphatase, at 11.5 µM, active compounds read high.
Sequence of Tyrosine-protein phosphatase non-receptor type 22 (Homo sapiens) (Q9Y2R2 whole entry, looked up): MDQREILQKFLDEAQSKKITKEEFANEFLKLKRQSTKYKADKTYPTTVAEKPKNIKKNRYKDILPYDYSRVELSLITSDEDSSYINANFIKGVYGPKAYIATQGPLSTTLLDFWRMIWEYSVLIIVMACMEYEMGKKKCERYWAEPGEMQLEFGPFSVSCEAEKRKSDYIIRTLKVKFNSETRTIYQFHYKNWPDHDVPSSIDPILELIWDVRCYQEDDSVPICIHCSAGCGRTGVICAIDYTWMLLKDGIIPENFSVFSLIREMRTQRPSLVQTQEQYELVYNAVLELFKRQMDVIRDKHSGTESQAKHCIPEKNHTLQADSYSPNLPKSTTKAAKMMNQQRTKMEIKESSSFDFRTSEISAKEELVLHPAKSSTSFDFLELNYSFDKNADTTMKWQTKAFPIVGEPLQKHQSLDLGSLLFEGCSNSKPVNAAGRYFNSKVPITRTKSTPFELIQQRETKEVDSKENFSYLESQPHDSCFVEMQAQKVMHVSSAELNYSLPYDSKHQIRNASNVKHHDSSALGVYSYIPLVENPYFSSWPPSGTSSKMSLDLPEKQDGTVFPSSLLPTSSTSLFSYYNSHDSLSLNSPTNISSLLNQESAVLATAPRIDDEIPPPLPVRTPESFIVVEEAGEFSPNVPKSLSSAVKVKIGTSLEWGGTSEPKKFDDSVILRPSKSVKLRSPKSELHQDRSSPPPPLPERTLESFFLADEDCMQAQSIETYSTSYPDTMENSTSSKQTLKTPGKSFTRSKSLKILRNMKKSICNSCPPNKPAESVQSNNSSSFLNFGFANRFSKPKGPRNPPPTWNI

Structure (SMILES) | inhibition
COc1ccc2[nH]c(C)c(CCNC(=S)Nc3cc(C)cc(C)c3)c2c1 | 2.4%
Cc1cc(=O)oc2cc(OCCSCCN3CCOCC3)ccc12 | -5.9%
O=C(O)c1ccc(-n2c(=O)c3ccccc3c3ccccc3c2=O)cc1 | -4%
N#C/C(=C\c1ccccc1OCc1ccc(C(=O)O)cc1)c1ccccc1 | -4.4%
Cc1cc(C)n(C(C)CNS(=O)(=O)c2ccccc2)n1 (stereo not drawn) | -6.8%
CSc1nc(-c2ccccc2)nn1C(=O)c1ccco1 | -3%
Cc1c(C(=O)NNC(=S)NCc2ccc(Cl)cc2)oc2ccccc12 | -1.3%
COc1ccc(COc2ccc(S(=O)(=O)N3CCCC3)cc2C(N)=O)cc1F | -6%
Clc1ccc2scc(CN3CCCCC3)c2c1 | -6.7%
CCOc1ccc(NC(=O)CN(c2ccc(C)cc2)S(=O)(=O)c2c(C)nn(C)c2C)cc1 | -8.4%
COc1ccc(N2C(=O)CC(NC34CC5CC(CC(C5)C3)C4)C2=O)c(OC)c1 (stereo not drawn) | -6.7%
O=C(O)c1ccc(-n2cccc2/C=C2/NC(=O)N(c3cccc(Cl)c3)C2=O)cc1 | 6.2%
O=C(NNC(=O)c1cccc(Br)c1)C(=O)N1CCCCC1 | 60% (active)
CCOC(=O)c1cnc2c(Cl)c(Cl)ccc2c1NCCN1CCOCC1 | 59.4% (active)
O=C(O)CCN1C(=O)/C(=C/c2ccc(-c3nc4ccccc4s3)o2)SC1=S | 14.6%
O=C(c1cccs1)c1no[n+]([O-])c1C(=O)c1cccs1 | 55.5% (active)
CC1Cc2ccccc2N1CC(=O)Nc1ccc(S(=O)(=O)N(C)C)cc1 (stereo not drawn) | 0.3%
CC(=O)c1cccc(NC(=O)NC(C)c2ccc3c(c2)OCO3)c1 (stereo not drawn) | -12.5%
Cc1cc(C)cc(OCC(=O)N/N=C\c2cn(C)nc2C)c1 | 76.1% (active)
CCOC(=O)c1cc(-c2ccccc2)sc1NC(=S)Nc1cccc(C)n1 | 5.7%
C=C(C)Cn1c(SCC(=O)O)nc2c1c(=O)[nH]c(=O)n2C | -3.9%

Structure (SMILES) | inhibition
COc1cc(C2SCC(=O)N2CCCN(C)C)cc(OC)c1OC (stereo not drawn) | -6.3%
O=C(CCN1C(=O)C2CC=C(Cl)CC2C1=O)NCc1ccco1 (stereo not drawn) | 55.2% (active)
CSc1nc(-c2ccc(Cl)cc2)nn1C(=O)c1ccco1 | 77.2% (active)
COc1cc(SC#N)ccc1N=Cc1c(C)[nH]n(-c2ccc(Cl)cc2)c1=O | 80.6% (active)
COc1ccc(N2CCN(C(=O)c3ccc(COc4ccc5c(C)cc(=O)oc5c4)cc3)CC2)cc1 | 2.8%
NC(=O)c1nn(-c2ccccc2)nc1NC(=O)CSc1nnnn1-c1ccc(Cl)cc1 | 5.7%
COc1cc(OC)cc(C(=O)NCCN2C(=O)S/C(=C\c3cccs3)C2=O)c1 | 0.8%
COC(=O)C1CCN(Cc2ccc(OCCCN3CCN(c4ccc([N+](=O)[O-])cc4)CC3)cc2)CC1 | 78.6% (active)
O=C(CCN1C(=O)c2ccccc2S1(=O)=O)Nc1ccccc1O | -0.2%
COCCn1c(=N)c(S(=O)(=O)c2ccc(F)cc2)cc2c(=O)n3ccccc3nc21 | -34.1%
Cc1cnc2cc(Cl)c(Cl)cc2n1 | -3.4%
Cc1ccc(C(=O)N/N=C\c2cccs2)cn1 | 1.2%
CCCCOc1ccc(CN2CCSCC2)cc1 | -4.9%
NC(=O)Nc1ccc(C(=O)OCC(=O)Nc2cccc(S(=O)(=O)NC3=NCCCCC3)c2)cc1 | -1.2%
COc1ccc2[nH]c(C)c(CCNC(=S)Nc3ccccc3C)c2c1 | 0.8%
CC(=O)Nc1ccc(SCC(=O)Nc2ccc(Cl)cn2)cc1 | 77.1% (active)
CCOC(=O)c1cnc2c(Cl)cccc2c1NCCN1CCOCC1 | -9.2%
Cc1ccc(CN(CC(=O)NC(C)(C)C)C(=O)CNC(=O)c2cccs2)cc1 | -5.3%
O=C(O)c1cccc(-n2cccc2/C=C2/NC(=O)N(c3cccc(Cl)c3)C2=O)c1 | 0.3%
COc1ccc(C(C(=O)NC2CCCC2)N2CCc3ccccc32)cc1 (stereo not drawn) | 88.2% (active)
CC(=O)c1cccc(NC(=O)c2ccc(OC3CSC3)cc2)c1 | -7%

Structure (SMILES) | inhibition
COc1ccccc1NC(=O)CSc1nnc(Cc2cccn2C)n1-c1ccc(F)cc1 | 1.1%
O=C(CCCN1C(=O)/C(=C/c2cccs2)SC1=S)Nc1cc([N+](=O)[O-])ccc1O | -12.6%
O=C(NC(=S)Nc1ccc(CN2CCOCC2)cc1)c1ccc(-c2ccc(Br)cc2)o1 | -14.4%
Cc1cc(N2CCOCC2)nc(SCc2ccc(Cl)cc2Cl)n1 | -4.6%
CCCNS(=O)(=O)c1ccc(NC(=O)c2cccnc2)cc1 | -7.3%
O=C(O)C1CC=CCC1C(=O)Nc1ccc(F)c(F)c1 (stereo not drawn) | 6.1%
COc1ccccc1N1CCN(C(=O)C2CCN(C(=O)c3cccc(Cl)c3)CC2)CC1 | -6.5%
O=C(CNC(=O)c1ccc(F)cc1)NCc1ccc(Cl)cc1 | -3%
OC(COC(c1ccccc1)c1ccccc1)CN1CCOCC1 (stereo not drawn) | 1.2%
O=C(COC(=O)c1ccccc1F)c1ccc(-n2nncc2-c2ccco2)cc1 | -3.3%
Cc1ccc(S(=O)(=O)NC(=O)Nc2nnc(C3CC3)s2)cc1 | -9.1%
COc1ccc(C2=NN(C(=O)CCC(=O)O)C(c3ccc(OC)c(OC)c3)C2)cc1 (stereo not drawn) | -7.5%
N#C/C(=C(/O)c1ccc(C(=O)c2ccccc2)cc1)c1nc2ccccc2[nH]1 | -4.1%
CCOC(=O)NC(=O)C(=CNc1cccc(OC)c1)C(=O)NC(=O)OCC | -7.5%
COc1cc(/C=N/n2c(-c3ccccc3)n[nH]c2=S)cc(OC)c1OC | -1.8%
COc1ccc(Cn2c3nc4ccccc4nc3c3c(=O)n(Cc4ccco4)c(C)nc32)cc1 | 55.8% (active)
CCOC(=O)C(C(C)C)C(N)Cc1ccc(F)cc1 (stereo not drawn) | -7.7%
Brc1cccc(C2Nc3cccc4cccc(c34)N2)c1 | -6.2%
CCOC(=O)c1sc2nc3c(SCCC(=O)O)cc(C(=O)c4cc(OC)ccc4O)cn3c(=O)c2c1C | 53.3% (active)
C=CCN(CC=C)C(=S)NC(=O)/C=C/c1ccc(OC)cc1 | 8.3%
Fc1ccc(-c2csc(=S)[nH]2)cc1 | -2%
